Assay results: the supplement of paper PMC11732987, “Enantioselective OTUD7B fragment discovery through chemoproteomics screening and high-throughput optimisation” (Communications Chemistry, 2025)

Columns and labels:
Assay in all cases: log2 ratio of Biotin-Ahx-Ub-VS probe labelling (fragment/DMSO); higher = less target engagement (more negative = stronger competition), active = hit call of the paper (q ≤ 0.05, log2 ratio ≤ -1)
Details in all cases: compound concentration: 200 uM; treatment time: 3 h
USP34 = USP34 (UniProt Q70CQ2)
USP34, sequence (Q70CQ2 whole entry, the tested form may be a part): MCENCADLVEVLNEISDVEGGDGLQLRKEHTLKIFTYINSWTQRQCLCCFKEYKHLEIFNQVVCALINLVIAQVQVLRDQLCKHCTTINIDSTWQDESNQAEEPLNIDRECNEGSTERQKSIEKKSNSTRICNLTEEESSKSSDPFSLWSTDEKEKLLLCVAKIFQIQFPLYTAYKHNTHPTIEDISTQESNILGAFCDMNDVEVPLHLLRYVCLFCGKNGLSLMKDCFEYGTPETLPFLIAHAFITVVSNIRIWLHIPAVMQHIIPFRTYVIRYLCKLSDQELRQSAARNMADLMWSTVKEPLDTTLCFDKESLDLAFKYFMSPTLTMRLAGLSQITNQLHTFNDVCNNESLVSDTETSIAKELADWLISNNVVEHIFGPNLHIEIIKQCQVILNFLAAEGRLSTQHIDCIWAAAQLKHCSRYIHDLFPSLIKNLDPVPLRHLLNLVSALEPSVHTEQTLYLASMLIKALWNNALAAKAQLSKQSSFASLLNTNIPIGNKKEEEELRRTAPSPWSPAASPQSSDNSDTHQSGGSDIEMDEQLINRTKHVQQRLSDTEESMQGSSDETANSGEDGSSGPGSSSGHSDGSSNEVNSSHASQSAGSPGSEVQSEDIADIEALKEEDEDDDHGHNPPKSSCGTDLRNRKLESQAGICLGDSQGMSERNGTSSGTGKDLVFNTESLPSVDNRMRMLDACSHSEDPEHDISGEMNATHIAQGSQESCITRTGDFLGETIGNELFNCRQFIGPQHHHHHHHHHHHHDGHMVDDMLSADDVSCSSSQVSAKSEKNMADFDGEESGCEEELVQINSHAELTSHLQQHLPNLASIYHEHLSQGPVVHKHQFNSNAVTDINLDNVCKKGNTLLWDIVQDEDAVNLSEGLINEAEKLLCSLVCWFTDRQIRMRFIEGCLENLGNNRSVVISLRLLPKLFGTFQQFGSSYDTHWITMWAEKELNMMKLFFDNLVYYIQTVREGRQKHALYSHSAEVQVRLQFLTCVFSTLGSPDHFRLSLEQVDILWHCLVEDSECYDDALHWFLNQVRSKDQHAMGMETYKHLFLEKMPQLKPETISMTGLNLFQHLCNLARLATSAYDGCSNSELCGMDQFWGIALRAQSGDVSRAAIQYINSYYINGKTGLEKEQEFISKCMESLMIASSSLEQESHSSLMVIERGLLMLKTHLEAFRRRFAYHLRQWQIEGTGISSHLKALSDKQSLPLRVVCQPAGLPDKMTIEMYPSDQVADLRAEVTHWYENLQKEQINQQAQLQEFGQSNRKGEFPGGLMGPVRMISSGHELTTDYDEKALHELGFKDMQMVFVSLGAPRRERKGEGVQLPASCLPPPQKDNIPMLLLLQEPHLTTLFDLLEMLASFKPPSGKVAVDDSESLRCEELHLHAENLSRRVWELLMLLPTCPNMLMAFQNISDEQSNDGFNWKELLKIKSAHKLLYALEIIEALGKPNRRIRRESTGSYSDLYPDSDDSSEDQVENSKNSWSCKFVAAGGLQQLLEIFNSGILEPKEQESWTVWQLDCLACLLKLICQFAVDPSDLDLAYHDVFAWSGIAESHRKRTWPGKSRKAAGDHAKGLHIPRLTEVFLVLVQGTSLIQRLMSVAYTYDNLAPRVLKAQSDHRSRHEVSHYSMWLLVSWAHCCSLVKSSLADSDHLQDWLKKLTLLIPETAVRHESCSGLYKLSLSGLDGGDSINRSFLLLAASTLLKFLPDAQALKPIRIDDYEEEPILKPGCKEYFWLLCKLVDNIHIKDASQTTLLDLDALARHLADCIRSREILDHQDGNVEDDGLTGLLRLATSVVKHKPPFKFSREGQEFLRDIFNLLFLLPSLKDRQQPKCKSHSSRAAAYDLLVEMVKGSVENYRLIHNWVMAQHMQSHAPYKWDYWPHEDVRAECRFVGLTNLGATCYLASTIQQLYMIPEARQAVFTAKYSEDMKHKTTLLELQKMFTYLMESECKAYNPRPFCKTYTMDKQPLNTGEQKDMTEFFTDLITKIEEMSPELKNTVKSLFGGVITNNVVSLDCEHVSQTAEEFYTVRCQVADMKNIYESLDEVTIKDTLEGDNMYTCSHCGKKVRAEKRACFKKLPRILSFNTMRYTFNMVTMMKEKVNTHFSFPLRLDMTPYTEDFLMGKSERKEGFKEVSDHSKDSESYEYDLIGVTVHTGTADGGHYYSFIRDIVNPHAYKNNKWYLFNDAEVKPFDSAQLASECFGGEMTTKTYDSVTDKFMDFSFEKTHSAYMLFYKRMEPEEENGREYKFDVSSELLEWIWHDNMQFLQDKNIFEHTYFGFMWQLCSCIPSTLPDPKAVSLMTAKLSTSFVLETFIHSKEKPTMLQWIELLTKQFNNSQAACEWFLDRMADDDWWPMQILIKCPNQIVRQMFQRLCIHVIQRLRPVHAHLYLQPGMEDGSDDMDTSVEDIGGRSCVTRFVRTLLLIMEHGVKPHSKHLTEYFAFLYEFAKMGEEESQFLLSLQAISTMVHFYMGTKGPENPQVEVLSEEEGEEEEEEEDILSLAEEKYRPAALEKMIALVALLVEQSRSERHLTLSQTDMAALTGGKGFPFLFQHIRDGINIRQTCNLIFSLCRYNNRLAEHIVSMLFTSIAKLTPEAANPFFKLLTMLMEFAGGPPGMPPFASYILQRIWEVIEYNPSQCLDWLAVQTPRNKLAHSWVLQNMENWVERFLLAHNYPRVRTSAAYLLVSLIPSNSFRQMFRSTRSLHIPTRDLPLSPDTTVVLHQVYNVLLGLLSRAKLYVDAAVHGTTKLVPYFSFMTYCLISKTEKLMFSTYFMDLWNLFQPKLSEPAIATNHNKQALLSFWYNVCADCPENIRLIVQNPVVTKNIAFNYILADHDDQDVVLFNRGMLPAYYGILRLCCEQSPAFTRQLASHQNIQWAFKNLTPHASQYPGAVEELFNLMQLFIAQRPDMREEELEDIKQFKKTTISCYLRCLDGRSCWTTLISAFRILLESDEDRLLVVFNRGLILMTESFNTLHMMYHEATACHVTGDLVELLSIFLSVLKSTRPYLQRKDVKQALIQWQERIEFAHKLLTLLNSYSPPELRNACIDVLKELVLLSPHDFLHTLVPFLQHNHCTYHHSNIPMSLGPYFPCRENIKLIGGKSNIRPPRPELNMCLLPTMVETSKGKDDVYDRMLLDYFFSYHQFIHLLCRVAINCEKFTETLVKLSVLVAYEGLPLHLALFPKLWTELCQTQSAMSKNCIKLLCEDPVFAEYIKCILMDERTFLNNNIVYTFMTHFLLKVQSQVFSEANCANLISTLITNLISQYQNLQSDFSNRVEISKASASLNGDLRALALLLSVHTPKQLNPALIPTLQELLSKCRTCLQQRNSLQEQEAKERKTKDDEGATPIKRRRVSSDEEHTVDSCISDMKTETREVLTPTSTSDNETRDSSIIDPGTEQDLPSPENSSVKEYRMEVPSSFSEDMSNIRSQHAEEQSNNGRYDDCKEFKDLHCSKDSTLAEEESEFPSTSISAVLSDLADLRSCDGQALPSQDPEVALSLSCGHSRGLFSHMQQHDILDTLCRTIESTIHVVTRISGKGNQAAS
Outline: (§1)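 HEK293T lysate in Tris/CHAPS/IGEPAL buffer with protease inhibitors (495 µg per sample) was given fragment at 200 µM or vehicle for 3 h, in triplicate. It then received Biotin-Ahx-Ub-VS at 0.5 µM final for 1 h. Labelled DUBs were NeutrAvidin-enriched, digested with LysC and trypsin, and run by diaPASEF LC-MS/MS. Values are average log2 fragment/vehicle ratios by unpaired t-test on global-median-normalised Spectronaut quantities of proteins with ≥2 unique peptides.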

USP36 = biological target: T1, USP36 (UniProt Q9P275)
T1 sequence (whole entry): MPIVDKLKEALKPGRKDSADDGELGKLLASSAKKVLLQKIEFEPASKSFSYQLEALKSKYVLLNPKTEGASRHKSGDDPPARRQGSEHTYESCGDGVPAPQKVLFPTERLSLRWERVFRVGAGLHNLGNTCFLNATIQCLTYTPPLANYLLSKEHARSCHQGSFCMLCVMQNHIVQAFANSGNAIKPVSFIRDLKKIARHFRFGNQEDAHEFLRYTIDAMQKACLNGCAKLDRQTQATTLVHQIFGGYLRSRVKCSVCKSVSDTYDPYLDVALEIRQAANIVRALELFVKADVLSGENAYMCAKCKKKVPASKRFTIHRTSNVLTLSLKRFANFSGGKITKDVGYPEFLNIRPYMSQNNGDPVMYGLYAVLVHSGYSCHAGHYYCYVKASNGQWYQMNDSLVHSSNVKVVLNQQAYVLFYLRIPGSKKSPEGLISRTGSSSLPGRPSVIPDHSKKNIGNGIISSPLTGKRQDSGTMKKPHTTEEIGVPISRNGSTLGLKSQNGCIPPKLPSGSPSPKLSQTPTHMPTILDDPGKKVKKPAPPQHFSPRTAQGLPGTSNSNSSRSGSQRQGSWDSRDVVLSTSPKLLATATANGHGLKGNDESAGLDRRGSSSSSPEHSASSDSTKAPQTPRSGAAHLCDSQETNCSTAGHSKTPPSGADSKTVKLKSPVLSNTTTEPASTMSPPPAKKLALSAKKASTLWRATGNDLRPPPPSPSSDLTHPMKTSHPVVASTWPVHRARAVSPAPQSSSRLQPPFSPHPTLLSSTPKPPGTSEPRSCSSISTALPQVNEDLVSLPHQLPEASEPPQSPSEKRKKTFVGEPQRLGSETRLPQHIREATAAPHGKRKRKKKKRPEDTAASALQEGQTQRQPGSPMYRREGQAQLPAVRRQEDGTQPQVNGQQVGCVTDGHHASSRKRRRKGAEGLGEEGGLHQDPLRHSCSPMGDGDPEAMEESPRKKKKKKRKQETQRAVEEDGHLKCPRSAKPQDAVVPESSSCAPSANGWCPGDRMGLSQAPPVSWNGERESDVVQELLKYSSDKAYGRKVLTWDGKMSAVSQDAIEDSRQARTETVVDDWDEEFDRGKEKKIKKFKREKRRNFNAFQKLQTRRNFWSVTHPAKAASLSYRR
Outline: as §1

USP38 = biological target: T2, USP38 (UniProt Q8NB14)
T2 sequence (whole entry): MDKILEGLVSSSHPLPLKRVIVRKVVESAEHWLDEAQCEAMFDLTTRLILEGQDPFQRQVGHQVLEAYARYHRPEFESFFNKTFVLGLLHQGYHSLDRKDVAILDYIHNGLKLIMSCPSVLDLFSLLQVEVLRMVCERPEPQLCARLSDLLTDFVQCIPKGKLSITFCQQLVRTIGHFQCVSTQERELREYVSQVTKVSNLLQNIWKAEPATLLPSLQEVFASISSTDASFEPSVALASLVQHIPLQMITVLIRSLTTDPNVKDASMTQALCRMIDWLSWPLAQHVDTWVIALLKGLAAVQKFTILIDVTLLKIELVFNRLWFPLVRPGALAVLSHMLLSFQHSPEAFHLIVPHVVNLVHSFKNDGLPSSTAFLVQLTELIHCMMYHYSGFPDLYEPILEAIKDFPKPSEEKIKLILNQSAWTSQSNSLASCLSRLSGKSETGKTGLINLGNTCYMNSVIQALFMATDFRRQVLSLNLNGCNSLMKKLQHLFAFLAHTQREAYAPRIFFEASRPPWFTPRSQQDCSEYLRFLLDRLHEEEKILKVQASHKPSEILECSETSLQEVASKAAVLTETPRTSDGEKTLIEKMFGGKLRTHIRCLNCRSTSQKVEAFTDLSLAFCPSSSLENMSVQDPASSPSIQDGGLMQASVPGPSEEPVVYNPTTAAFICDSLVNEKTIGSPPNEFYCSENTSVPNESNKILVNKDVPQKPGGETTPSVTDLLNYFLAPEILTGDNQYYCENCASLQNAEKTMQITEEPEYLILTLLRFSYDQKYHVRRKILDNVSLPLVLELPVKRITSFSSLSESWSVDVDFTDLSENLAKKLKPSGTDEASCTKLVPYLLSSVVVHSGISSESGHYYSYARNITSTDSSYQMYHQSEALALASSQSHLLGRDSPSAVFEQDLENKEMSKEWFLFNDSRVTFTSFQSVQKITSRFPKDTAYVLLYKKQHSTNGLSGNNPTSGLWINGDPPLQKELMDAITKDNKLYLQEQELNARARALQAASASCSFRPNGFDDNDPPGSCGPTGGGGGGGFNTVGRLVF
Outline: as §1

USP39 = biological target: T3, USP39 (UniProt Q53GS9)
T3 sequence (whole entry): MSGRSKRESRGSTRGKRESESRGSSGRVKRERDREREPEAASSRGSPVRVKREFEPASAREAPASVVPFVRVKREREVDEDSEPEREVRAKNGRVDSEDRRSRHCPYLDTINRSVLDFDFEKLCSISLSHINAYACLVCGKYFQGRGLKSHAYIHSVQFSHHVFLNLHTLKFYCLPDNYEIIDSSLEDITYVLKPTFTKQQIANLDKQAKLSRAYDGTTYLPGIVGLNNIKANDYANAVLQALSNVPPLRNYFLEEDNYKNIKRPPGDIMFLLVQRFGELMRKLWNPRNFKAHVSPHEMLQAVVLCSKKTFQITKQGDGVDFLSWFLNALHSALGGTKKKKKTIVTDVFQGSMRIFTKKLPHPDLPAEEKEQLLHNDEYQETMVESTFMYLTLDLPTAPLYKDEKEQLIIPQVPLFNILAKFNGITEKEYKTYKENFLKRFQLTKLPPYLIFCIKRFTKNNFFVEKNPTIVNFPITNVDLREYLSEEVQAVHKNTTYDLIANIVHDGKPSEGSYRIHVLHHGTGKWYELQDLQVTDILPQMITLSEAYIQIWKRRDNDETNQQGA
Outline: as §1

USP4 = biological target: T4, USP4 (UniProt Q13107)
T4 sequence (whole entry): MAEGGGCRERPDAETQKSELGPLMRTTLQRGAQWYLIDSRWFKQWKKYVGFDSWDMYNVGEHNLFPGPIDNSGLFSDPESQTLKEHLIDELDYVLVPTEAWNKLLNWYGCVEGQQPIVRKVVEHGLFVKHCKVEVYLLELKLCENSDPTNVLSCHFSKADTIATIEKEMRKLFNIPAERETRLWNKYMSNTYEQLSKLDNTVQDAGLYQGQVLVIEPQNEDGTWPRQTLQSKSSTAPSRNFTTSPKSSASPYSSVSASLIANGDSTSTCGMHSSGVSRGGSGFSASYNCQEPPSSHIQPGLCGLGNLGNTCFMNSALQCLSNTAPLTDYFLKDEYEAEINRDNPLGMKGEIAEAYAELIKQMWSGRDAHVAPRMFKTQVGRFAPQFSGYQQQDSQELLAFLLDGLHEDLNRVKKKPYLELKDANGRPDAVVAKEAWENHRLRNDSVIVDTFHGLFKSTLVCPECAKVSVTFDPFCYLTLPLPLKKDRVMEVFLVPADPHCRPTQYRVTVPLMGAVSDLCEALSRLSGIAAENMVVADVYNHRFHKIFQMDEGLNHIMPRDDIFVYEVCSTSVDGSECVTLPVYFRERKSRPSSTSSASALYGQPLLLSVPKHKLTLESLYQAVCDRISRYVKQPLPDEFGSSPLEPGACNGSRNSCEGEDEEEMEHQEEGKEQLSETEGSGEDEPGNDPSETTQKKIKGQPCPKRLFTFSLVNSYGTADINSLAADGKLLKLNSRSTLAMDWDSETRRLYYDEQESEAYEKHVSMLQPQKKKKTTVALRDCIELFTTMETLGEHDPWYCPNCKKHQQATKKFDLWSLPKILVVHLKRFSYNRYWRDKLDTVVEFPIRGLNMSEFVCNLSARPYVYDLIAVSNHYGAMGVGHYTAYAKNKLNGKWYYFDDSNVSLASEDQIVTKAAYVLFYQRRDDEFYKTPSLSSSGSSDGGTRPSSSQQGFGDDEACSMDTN
Outline: as §1

Measured: log2 ratio of Biotin-Ahx-Ub-VS probe labelling

O=C(CCl)N1CCC(=C(F)CO)C1
inactive: USP34 0.0842 | USP36 -0.125 | USP38 0.0909 | USP39 0.212 | USP4 0.218
